Laboratory results published in the supplement of paper PMC10849652.
The full data set covers some 8,800 targets. This sample favours those with a hit. About 0.5% of all pairs of compound and target were hits.

Columns and labels:
Assay in all cases: log2 fold change, soluble protein after heating vs DMSO (PISA); higher = thermal stabilisation; K562 lysate, 10 uM; active = over 0.2 and 3.5 SD of the protein, either way, in both replicates (recomputed)
vemurafenib = compound: CCCS(=O)(=O)Nc1ccc(F)c(C(=O)c2c[nH]c3ncc(-c4ccc(Cl)cc4)cc23)c1F [vemurafenib]
Procedure, shortened: (§1)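 Log-two fold change in thermal stability relative to solvent controls is reported from duplicates. For each sample, crude K562 extract from dounce-homogenised pellets in PBS pH 7.4 with 1 mM MgCl2, at 1 mg/mL protein, was treated with 10 μM compound for 30 min. Aliquots heated for 3 min across 48°C-58°C were pooled, brought to 0.5% NP-40 at 4°C and cleared at 21,000xg for 90 min. The supernatant was quantified by TMTpro 16plex LC-MS/MS with channel sums equalised.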

[1] = compound: CC[C@@H]1C(=O)N(C)c2cnc(Nc3ccc(C(=O)NC4CCN(C)CC4)cc3OC)nc2N1C1CCCC1
Procedure, shortened: as §1

[2] = compound: CCn1c(C(=O)N(C2CC2)C2CC2)cc2c3c(ncn3C)c(Nc3cc(C)n(C)n3)nc21
Procedure, shortened: as §1

[3] = compound: CCn1cc(-c2ccnc3[nH]c(-c4cccc(CN(C)C)c4)cc23)c(-c2ccc(NC(=O)N(C)C)cc2)n1
Procedure, shortened: as §1

[4] = compound: CN1CCC(CNc2ccc3ncc(-c4cccc(OC(F)(F)F)c4)n3n2)CC1
Procedure, shortened: as §1

saracatinib = compound: CN1CCN(CCOc2cc(OC3CCOCC3)c3c(Nc4c(Cl)ccc5c4OCO5)ncnc3c2)CC1 [saracatinib]
Procedure, shortened: as §1

sotrastaurin = compound: CN1CCN(c2nc(C3=C(c4c[nH]c5ccccc45)C(=O)NC3=O)c3ccccc3n2)CC1 [sotrastaurin]
Procedure, shortened: as §1

alvocidib = compound: CN1CC[C@H](c2c(O)cc(O)c3c(=O)cc(-c4ccccc4Cl)oc23)[C@H](O)C1 [alvocidib]
Procedure, shortened: as §1

Tubastatin A = compound: CN1CCc2c(c3ccccc3n2Cc2ccc(C(=O)NO)cc2)C1 [Tubastatin A]
Procedure, shortened: as §1

[5] = compound: CNC(=O)C1=CC=CC=C1NC2=NC(=NC=C2Cl)NC3=C(C=C(C=C3)N4CCOCC4)OC
Procedure, shortened: as §1

defactinib = compound: CNC(=O)c1ccc(Nc2ncc(C(F)(F)F)c(NCc3nccnc3N(C)S(C)(=O)=O)n2)cc1 [defactinib]
Procedure, shortened: as §1

[6] = compound: CNc1nc(-c2ccc3c(N)n[nH]c3c2)cc(N2C[C@@H](C(=O)NC3CCCCC3)CC[C@H]2C)n1
Procedure, shortened: as §1

encorafenib = compound: COC(=O)N[C@@H](C)CNc1nccc(-c2cn(C(C)C)nc2-c2cc(Cl)cc(NS(C)(=O)=O)c2F)n1 [encorafenib]
Procedure, shortened: as §1

[7] = compound: COC(=O)[C@H](CCSC)NC(=O)C1=C(C=C(C=C1)NC[C@H](CS)N)C2=CC=CC=C2
Procedure, shortened: as §1

alisertib = compound: COc1cc(Nc2ncc3c(n2)-c2ccc(Cl)cc2C(c2c(F)cccc2OC)=NC3)ccc1C(=O)O [alisertib]
Procedure, shortened: as §1

gefitinib = compound: COc1cc2ncnc(Nc3ccc(F)c(Cl)c3)c2cc1OCCCN1CCOCC1 [gefitinib]
Procedure, shortened: as §1

[8] = compound: CCCS(=O)(=O)Nc1ccc(F)c(C(=O)c2c[nH]c3ncc(Cl)cc23)c1F
Procedure, shortened: as §1

barasertib = compound: CCN(CCCOc1ccc2c(Nc3cc(CC(=O)Nc4cccc(F)c4)[nH]n3)ncnc2c1)CCOP(=O)(O)O [barasertib]
Procedure, shortened: as §1

volasertib = compound: CC[C@@H]1C(=O)N(C)c2cnc(Nc3ccc(C(=O)N[C@H]4CC[C@H](N5CCN(CC6CC6)CC5)CC4)cc3OC)nc2N1C(C)C [volasertib]
Procedure, shortened: as §1

[9] = compound: COc1cc2nc(-c3cc(F)ccc3O)nc(N[C@@H]3CNC[C@H]3C(C)(C)O)c2cc1OC
Procedure, shortened: as §1

Measured: log2 fold change

PAPOLG (UniProt Q9BWT3)
inactive: vemurafenib -0.176 | [1] -0.04 | [2] -0.02 | [3] -0.013 | [4] -0.049 | saracatinib -0.235 | sotrastaurin 0.031 | alvocidib -0.008 | Tubastatin A 0.16 | [5] 0.003 | defactinib -0.025 | [6] 0.085 | encorafenib 0.063 | [7] 0.098 | alisertib -0.035 | gefitinib 0.062

MYLK (UniProt Q15746)
active: [1] -0.675
inactive: vemurafenib -0.254 | [8] -0.022 | barasertib -0.097 | volasertib -0.053 | [3] -0.169 | [4] 0.014 | sotrastaurin -0.084 | alvocidib 0.097 | defactinib 0.128 | encorafenib 0.154 | [7] -0.008 | alisertib -0.001 | [9] -0.109 | gefitinib 0.071

PANK2 (UniProt Q9BZ23)
Chain of UniProt Q9BZ23 (Q9BZ23 whole entry, looked up): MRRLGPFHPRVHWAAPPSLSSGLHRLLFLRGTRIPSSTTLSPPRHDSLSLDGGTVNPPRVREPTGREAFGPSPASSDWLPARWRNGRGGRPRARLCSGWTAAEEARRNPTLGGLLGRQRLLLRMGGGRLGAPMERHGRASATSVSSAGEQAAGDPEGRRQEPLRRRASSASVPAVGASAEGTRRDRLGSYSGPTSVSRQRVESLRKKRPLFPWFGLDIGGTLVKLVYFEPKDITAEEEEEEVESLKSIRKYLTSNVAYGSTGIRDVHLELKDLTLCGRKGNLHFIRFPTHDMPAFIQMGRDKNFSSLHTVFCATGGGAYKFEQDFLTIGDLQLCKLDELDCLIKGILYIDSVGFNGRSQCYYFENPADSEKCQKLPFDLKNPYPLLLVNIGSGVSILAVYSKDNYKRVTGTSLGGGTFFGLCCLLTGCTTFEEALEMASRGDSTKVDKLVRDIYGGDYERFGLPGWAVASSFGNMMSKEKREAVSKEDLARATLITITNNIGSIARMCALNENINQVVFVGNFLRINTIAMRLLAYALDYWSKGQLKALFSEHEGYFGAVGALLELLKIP
active: alisertib 0.35
inactive: vemurafenib 0.093 | [8] -0.036 | barasertib -0.047 | [1] 0.011 | volasertib -0.086 | [2] 0.002 | [3] -0.167 | [4] -0.057 | saracatinib 0.068 | sotrastaurin 0.027 | alvocidib 0.057 | Tubastatin A 0.108 | defactinib 0.023 | [6] 0 | encorafenib -0.01 | [7] 0.014 | [9] -0.046 | gefitinib -0.233

MYO10 (UniProt Q9HD67)
Chain of UniProt Q9HD67 (Q9HD67 whole entry, looked up): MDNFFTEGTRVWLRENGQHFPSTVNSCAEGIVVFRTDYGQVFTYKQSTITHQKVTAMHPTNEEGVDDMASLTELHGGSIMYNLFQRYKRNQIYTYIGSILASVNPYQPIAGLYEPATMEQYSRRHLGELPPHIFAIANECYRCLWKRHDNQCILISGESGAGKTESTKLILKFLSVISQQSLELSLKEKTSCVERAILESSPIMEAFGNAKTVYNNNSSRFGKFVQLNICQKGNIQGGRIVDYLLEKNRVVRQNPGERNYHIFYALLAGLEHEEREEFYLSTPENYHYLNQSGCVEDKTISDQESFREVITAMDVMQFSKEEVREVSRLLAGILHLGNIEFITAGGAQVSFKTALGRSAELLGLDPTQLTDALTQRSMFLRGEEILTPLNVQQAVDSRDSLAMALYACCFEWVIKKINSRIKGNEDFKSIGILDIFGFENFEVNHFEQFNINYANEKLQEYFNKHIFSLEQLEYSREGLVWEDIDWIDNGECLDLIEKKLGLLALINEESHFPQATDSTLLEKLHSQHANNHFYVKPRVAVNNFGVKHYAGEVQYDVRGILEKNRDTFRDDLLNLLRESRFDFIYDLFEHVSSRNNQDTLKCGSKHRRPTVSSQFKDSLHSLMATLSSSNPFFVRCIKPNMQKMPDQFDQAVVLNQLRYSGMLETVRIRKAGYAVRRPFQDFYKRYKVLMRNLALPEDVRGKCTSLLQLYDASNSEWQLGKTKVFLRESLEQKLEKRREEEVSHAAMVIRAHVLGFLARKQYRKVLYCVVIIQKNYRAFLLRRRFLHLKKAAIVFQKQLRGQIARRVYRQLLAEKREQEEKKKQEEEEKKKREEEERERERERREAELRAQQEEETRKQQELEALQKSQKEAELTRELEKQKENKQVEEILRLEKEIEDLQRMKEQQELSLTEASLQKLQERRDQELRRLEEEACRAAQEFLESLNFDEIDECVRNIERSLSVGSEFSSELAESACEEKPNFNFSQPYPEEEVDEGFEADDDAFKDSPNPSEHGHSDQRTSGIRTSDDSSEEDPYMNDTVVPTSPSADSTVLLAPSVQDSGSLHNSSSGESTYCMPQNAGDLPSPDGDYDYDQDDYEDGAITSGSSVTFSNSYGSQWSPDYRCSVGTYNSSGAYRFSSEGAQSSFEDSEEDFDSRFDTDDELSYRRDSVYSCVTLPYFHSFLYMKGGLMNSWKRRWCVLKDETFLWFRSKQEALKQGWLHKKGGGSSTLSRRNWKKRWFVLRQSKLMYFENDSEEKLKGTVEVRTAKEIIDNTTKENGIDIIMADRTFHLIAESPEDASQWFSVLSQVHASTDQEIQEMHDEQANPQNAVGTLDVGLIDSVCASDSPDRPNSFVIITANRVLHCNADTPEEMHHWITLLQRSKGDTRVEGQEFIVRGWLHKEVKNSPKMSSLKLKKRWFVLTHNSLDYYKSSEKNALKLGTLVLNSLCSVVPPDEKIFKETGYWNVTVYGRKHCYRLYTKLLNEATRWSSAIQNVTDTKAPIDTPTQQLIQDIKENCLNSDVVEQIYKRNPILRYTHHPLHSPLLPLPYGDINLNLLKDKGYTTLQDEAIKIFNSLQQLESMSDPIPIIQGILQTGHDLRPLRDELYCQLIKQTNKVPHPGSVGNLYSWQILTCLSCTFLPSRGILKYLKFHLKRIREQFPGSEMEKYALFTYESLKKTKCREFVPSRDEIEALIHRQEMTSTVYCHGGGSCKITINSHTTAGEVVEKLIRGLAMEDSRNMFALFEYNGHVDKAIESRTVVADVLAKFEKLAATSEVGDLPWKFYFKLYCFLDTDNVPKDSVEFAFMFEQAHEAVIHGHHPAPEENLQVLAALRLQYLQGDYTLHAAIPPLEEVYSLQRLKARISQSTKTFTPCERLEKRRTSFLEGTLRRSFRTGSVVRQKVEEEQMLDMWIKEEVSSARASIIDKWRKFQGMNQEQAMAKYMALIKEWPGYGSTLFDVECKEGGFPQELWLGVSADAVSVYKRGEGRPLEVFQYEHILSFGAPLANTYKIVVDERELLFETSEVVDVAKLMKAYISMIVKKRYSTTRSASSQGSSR
active: [3] 1.26
inactive: vemurafenib 0.483 | barasertib 0.171 | [2] -0.185 | [4] -0.381 | sotrastaurin -0.287 | alvocidib 0.048 | Tubastatin A 0.211 | [5] -0.012 | defactinib -0.106 | alisertib 0.021 | gefitinib 0.087

NFATC4 isoform 2 (UniProt Q14934)
inactive: vemurafenib 0.081 | [8] -0.013 | barasertib 0.059 | [1] -0.05 | volasertib -0.004 | [3] 0.053 | [4] 0.068 | saracatinib 0.044 | sotrastaurin 0.026 | alvocidib -0.062 | defactinib -0.12 | [6] 0.023 | encorafenib 0.011 | [7] -0.032 | alisertib 0.048 | [9] 0.244 | gefitinib 0.132

MXRA7 (UniProt P84157)
Chain of UniProt P84157 (P84157 whole entry, looked up): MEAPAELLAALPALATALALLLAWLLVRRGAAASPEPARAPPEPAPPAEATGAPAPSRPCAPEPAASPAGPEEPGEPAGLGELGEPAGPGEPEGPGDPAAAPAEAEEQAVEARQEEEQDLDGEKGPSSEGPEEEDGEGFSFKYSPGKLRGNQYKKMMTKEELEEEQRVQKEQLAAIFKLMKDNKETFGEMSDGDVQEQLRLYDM
inactive: vemurafenib -0.134 | [8] 0.094 | [1] -0.006 | volasertib 0.054 | [2] 0.049 | [3] -0.182 | [4] 0.167 | saracatinib 0.02 | sotrastaurin -0.064 | alvocidib -0.002 | Tubastatin A -0.056 | [5] -0.052 | defactinib -0.239 | [6] 0.131 | encorafenib 0.051 | [7] -0.028 | alisertib -0.19 | [9] -0.009 | gefitinib 0.177

OSBPL1A (UniProt Q9BXW6)
Chain of UniProt Q9BXW6 (Q9BXW6 whole entry, looked up): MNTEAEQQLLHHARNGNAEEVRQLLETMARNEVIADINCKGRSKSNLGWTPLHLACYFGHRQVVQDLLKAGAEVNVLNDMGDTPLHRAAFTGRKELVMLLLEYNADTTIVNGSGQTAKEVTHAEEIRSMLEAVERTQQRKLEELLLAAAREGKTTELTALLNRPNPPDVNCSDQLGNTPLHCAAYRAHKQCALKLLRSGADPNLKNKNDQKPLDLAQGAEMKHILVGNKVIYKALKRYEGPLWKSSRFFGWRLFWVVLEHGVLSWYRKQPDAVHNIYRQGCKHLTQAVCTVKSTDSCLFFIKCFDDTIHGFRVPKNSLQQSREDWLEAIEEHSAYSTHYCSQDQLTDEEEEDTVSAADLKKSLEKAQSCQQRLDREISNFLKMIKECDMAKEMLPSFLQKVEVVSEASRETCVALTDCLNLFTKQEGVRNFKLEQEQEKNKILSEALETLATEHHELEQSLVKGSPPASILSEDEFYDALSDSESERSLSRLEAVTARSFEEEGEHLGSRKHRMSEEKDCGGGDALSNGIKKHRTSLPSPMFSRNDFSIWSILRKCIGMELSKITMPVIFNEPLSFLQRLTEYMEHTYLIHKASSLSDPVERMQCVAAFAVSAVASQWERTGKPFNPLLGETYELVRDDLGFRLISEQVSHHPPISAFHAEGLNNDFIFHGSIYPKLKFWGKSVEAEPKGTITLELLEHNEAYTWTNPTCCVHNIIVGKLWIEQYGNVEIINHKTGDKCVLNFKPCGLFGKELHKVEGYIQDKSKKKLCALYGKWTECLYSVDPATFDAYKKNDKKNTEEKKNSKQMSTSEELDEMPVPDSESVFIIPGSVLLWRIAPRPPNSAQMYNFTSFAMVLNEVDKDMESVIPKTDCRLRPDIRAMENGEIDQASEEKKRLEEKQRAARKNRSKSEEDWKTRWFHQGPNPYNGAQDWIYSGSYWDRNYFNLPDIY
inactive: [8] 0.028 | barasertib 0.007 | volasertib 0.019 | [3] -0.095 | [4] 0.05 | saracatinib 0.013 | sotrastaurin 0.038 | alvocidib -0.035 | [5] 0.091 | [6] 0.099 | alisertib -0.071 | [9] 0.048 | gefitinib 0.135

PAGE4 (UniProt O60829)
Chain of UniProt O60829 (O60829 whole entry, looked up): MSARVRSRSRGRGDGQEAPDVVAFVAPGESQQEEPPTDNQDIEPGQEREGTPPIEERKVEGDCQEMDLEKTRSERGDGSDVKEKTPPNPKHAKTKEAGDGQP
inactive: [8] 0.015 | barasertib 0.108 | [1] 0.039 | volasertib 0.002 | [2] -0.042 | [3] 0.476 | [4] -0.158 | saracatinib 0.046 | sotrastaurin 0.092 | alvocidib 0.086 | Tubastatin A 0.027 | [5] -0.072 | [6] -0.038 | encorafenib -0.005 | [7] -0.086 | [9] 0.057

MYBL2 (UniProt P10244)
Chain of UniProt P10244 (P10244 whole entry, looked up): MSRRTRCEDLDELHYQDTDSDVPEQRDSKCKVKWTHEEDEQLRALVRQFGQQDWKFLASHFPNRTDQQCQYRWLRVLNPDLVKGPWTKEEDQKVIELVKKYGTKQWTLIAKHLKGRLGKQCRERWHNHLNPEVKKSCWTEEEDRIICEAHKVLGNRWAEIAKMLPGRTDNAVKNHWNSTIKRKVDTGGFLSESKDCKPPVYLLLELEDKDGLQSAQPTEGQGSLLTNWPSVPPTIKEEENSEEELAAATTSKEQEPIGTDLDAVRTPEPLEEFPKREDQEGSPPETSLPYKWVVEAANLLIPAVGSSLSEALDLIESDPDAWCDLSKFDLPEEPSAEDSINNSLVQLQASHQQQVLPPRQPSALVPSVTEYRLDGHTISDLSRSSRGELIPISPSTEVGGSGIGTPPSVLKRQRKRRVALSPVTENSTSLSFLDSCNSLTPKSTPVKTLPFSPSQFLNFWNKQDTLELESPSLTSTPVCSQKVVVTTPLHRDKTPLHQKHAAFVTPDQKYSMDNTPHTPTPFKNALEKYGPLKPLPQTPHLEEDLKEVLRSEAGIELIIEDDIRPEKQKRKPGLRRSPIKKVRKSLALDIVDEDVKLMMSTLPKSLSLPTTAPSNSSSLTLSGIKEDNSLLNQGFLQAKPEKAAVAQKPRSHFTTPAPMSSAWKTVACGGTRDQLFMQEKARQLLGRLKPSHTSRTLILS
inactive: vemurafenib -0.07 | [1] 0.013 | [2] 0.069 | [3] 0.217 | [4] -0.296 | saracatinib 0.057 | sotrastaurin 0.043 | alvocidib 0 | Tubastatin A -0.15 | [5] 0.045 | defactinib 0.113 | [6] -0.016 | encorafenib 0.088 | [7] -0.023
